From PubChem BioAssay AID1159580 (chemical genetic matrix, 2015)
Among all 5,500 compounds or so, about 2,000 (36%) were called active. Roughly 18% stayed inconclusive and do not appear here. Rule as the data show it: active = normalized growth mostly below about 0.91 (no sharp cut-off); inconclusive = no clear call, values can overlap the other calls; inactive = mostly above about 0.92. The list shows a part of the results.

Assay: chemical genetic growth profiling, strain panel (AID 1159580);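 also: tested at 20 µM; growth read once vehicle control cultures reached saturation at 30 °C; 1 = growth at the plate median or of vehicle wells; lower values mean less growth of the strain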
Details: S. cerevisiae deletion strains, growth OD

Measured: normalized growth

O=c1cc(-c2ccc(O)c(O)c2)oc2cc(O)cc(O)c12
inactive: locus YAL040C, strain CLN3, hits give low values 1.02 | locus YCL061C, strain MRC1 (second series), hits give low values 0.989 | locus YDR150W, strain NUM1, hits give low values 0.964 | locus YDR363W, strain ESC2, hits give low values 1.02 | locus YER002W, strain NOP16, hits give low values 1.01 | locus YGR078C, strain PAC10, hits give low values 0.989 | locus YJR075W, strain HOC1, hits give low values 0.984 | locus YMR263W, strain SAP30, hits give low values 1 | locus YNL175C, strain NOP13, hits give low values 1.01 | locus YNL197C, strain WHI3, hits give low values 1.02 | locus YNL224C, strain SQS1, hits give low values 1.03 | locus YOR083W, strain WHI5 (second series), hits give low values 0.966 | locus YPL241C, strain CIN2, hits give low values 0.997
